# Measured values reported in the supplement of paper PMC11732987, “Enantioselective OTUD7B fragment discovery through chemoproteomics screening and high-throughput optimisation” (Communications Chemistry, 2025).
# Values without a mark were called inactive.
# What was measured:
# Test in all cases: log2 ratio of Biotin-Ahx-Ub-VS probe labelling (fragment/DMSO); higher = less target engagement (more negative = stronger competition), active = hit call of the paper (q ≤ 0.05, log2 ratio ≤ -1)
# Conditions in all cases: compound concentration: 200 uM; treatment time: 3 h
# ALG13 = biological target: T1, ALG13 (UniProt Q9NP73)
# T1 sequence (whole entry): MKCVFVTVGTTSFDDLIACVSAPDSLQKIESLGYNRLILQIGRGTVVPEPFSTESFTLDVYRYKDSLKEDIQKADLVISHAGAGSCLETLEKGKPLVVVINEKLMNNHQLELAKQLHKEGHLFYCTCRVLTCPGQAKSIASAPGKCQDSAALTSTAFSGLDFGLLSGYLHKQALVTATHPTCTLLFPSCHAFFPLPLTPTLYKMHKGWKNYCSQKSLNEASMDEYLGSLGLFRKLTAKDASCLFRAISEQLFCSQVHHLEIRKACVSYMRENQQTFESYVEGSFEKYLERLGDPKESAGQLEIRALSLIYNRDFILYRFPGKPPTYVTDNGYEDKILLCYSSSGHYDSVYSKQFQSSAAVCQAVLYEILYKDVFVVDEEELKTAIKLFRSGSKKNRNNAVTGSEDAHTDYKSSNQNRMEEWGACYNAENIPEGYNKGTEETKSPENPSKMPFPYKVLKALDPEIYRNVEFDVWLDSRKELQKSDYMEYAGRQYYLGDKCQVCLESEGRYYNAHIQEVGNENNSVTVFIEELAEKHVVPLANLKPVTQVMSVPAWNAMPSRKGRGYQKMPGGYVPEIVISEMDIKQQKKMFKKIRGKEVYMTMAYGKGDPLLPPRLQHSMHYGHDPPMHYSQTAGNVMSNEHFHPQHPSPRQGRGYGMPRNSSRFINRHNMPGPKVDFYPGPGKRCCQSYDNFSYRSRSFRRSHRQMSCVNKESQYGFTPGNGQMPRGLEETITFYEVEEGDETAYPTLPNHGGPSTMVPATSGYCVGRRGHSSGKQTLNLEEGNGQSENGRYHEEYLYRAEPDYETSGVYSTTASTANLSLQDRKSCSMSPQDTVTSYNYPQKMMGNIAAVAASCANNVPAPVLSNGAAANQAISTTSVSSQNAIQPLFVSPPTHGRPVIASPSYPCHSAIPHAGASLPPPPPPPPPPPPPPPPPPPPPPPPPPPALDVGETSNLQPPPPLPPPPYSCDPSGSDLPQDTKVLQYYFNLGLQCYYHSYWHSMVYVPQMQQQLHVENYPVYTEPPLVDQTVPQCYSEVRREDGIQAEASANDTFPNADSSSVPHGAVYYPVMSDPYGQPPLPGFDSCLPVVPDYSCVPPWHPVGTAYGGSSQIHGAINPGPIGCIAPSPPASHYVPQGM
# Summary of the method: (§1)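 Fragment (200 µM) or vehicle was incubated for 3 h with triplicate HEK293T lysate samples of 495 µg, which were then treated with Biotin-Ahx-Ub-VS at 0.5 µM final for 1 h. Labelled DUBs were enriched on NeutrAvidin, digested with LysC and trypsin, and analysed by diaPASEF LC-MS/MS. Values are average log2 fragment/vehicle ratios from an unpaired t-test on global-median-normalised Spectronaut label-free quantities, using proteins with ≥2 unique peptides.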
# ATXN3 = ATXN3 (UniProt P54252)
# Chain of ATXN3 (P54252 whole entry): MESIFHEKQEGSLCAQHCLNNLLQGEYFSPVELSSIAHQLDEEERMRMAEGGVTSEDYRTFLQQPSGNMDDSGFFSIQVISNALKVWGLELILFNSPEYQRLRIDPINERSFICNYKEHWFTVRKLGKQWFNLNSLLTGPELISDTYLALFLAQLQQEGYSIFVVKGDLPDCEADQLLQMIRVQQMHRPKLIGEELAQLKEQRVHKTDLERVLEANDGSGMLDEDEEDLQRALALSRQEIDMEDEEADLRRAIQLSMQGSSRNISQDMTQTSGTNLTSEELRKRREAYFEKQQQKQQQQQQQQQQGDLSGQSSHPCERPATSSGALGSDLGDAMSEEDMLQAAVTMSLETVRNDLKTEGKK
# Summary of the method: as §1
# BAP1 = biological target: T2, BAP1 (UniProt Q92560)
# T2 sequence (whole entry): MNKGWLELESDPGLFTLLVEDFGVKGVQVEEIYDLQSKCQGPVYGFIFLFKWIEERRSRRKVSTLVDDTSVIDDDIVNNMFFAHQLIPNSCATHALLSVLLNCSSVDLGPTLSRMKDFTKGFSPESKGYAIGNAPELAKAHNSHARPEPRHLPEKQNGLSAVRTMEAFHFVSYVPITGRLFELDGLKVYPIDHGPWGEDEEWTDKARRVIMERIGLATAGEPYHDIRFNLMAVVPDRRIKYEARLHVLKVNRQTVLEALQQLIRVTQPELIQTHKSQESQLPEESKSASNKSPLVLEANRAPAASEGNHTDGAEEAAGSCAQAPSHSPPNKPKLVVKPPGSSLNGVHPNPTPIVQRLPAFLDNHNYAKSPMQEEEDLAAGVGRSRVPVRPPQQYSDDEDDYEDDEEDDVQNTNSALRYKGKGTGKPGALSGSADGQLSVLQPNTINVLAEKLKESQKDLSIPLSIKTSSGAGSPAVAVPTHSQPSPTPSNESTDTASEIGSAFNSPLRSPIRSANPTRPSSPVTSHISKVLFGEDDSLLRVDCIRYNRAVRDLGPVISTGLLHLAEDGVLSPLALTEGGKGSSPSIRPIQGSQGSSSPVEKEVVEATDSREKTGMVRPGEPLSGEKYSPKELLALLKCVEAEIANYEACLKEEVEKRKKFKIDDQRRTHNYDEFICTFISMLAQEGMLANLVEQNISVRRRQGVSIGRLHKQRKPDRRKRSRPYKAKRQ
# Summary of the method: as §1
# EIF3F = EIF3F (UniProt O00303)
# Chain of EIF3F (O00303 whole entry): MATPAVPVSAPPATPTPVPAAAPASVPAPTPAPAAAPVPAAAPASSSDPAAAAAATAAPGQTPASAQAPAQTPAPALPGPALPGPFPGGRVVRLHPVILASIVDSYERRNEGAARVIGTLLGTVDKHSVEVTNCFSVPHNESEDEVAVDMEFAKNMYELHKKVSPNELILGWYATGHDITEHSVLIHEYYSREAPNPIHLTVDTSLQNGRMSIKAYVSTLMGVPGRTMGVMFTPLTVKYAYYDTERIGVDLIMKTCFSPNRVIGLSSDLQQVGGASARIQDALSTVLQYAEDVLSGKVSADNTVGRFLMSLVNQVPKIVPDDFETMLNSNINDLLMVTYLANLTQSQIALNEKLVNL
# Summary of the method: as §1
# EIF3H = EIF3H (UniProt O15372)
# Chain of EIF3H (O15372 whole entry): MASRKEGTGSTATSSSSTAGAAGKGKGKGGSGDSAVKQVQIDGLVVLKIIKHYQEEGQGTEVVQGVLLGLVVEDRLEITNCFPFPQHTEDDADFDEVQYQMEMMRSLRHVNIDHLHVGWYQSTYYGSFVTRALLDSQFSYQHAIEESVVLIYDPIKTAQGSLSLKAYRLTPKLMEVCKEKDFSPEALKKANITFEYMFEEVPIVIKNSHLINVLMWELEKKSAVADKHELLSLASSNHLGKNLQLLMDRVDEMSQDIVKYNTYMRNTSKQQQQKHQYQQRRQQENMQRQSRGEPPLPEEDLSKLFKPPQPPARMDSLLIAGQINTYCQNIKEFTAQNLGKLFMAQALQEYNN
# Summary of the method: as §1
# FAM105A = biological target: T3, FAM105A (UniProt Q9NUU6)
# T3 sequence (whole entry): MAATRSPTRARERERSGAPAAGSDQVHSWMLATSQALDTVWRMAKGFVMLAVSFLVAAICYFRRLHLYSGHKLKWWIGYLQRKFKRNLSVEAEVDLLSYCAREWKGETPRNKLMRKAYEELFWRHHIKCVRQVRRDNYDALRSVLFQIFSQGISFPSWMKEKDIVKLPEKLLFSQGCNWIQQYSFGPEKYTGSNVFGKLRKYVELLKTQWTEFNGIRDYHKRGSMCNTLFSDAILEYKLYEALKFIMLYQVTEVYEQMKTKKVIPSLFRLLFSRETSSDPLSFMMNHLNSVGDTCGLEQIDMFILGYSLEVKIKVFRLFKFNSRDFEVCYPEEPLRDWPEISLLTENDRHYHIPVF
# Summary of the method: as §1
# OTUB1 = OTUB1 (UniProt Q96FW1)
# Chain of OTUB1 (Q96FW1 whole entry): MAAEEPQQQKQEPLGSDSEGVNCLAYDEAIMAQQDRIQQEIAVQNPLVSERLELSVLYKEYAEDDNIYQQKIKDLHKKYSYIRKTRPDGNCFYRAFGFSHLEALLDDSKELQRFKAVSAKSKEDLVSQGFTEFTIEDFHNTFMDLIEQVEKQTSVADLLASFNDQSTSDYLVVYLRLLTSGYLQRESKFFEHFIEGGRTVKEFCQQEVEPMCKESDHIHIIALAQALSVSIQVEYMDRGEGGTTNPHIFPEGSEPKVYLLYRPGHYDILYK
# Summary of the method: as §1
# OTUD4 = biological target: T4, OTUD4 (UniProt Q01804)
# T4 sequence (whole entry): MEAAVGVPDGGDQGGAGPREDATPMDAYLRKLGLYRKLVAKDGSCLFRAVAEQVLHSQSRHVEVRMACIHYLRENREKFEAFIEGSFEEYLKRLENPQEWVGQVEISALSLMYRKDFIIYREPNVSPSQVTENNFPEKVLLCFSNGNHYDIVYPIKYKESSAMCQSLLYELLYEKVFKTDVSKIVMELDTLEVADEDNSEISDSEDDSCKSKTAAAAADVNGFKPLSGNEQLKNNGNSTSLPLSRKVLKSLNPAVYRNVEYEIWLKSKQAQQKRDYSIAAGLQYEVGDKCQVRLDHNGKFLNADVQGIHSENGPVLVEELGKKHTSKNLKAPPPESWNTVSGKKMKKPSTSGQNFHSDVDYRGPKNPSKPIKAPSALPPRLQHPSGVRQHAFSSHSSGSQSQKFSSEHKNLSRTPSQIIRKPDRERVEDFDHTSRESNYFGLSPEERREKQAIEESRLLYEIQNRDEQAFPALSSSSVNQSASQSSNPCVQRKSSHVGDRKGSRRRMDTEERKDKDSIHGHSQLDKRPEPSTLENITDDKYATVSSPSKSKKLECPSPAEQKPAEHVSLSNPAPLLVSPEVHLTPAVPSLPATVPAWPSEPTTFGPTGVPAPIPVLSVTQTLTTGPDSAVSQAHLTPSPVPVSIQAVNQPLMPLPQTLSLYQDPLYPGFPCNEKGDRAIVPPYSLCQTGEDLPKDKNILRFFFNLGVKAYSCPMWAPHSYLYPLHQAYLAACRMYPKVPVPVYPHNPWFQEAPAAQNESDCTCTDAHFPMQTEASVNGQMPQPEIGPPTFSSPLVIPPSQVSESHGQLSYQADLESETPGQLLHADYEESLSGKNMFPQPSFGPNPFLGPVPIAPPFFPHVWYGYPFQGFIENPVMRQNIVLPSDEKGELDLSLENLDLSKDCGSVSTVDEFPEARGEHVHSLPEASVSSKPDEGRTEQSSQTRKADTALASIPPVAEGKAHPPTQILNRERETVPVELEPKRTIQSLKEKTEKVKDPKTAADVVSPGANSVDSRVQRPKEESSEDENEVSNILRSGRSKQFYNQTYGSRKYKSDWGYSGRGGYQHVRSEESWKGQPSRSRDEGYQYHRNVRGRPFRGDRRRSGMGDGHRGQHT
# Summary of the method: as §1
# OTUD5 = biological target: T5, OTUD5 (UniProt Q96G74)
# T5 sequence (whole entry): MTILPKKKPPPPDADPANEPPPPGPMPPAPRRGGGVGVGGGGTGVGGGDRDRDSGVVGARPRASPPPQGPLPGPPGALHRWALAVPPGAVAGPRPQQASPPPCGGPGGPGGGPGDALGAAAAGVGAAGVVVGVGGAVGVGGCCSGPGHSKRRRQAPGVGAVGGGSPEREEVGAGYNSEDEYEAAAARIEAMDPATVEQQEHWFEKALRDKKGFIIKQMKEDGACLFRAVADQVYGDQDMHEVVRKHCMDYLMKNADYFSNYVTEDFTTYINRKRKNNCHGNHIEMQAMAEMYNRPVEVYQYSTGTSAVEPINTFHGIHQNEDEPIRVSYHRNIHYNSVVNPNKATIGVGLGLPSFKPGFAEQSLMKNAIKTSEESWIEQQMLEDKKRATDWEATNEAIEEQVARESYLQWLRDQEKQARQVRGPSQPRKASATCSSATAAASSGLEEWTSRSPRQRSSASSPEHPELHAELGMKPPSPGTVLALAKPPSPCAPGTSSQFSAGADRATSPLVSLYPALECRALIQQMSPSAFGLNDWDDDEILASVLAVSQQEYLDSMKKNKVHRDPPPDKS
# Summary of the method: as §1
smiles,measurement,setting,value
CNC(=O)Cn1cc(NC(=O)CCl)cn1,log2 ratio of Biotin-Ahx-Ub-VS probe labelling,ALG13,-0.433
same,log2 ratio of Biotin-Ahx-Ub-VS probe labelling,ATXN3,-0.517
same,log2 ratio of Biotin-Ahx-Ub-VS probe labelling,BAP1,-1.67 (active)
same,log2 ratio of Biotin-Ahx-Ub-VS probe labelling,EIF3F,-0.308
same,log2 ratio of Biotin-Ahx-Ub-VS probe labelling,EIF3H,0.0304
same,log2 ratio of Biotin-Ahx-Ub-VS probe labelling,FAM105A,-0.125
same,log2 ratio of Biotin-Ahx-Ub-VS probe labelling,OTUB1,-0.0242
same,log2 ratio of Biotin-Ahx-Ub-VS probe labelling,OTUD4,-0.305
same,log2 ratio of Biotin-Ahx-Ub-VS probe labelling,OTUD5,-0.468
